Assay results: paper PMC7862700, “An all-to-all approach to the identification of sequence-specific readers for epigenetic DNA modifications on cytosine”

Tests used:
Test in all cases: DAPPL (digital affinity profiling via proximity ligation, sequencing); 10 mM Tris-HCl pH 7.5, 50 mM NaCl, 1 mM DTT, 4% glycerol, room temperature, 30 min; GST-TFs on glutathione beads, 16-mer random dsDNA library, 0.1% formaldehyde crosslink after washing; high values mean tight binding
Settings in all cases: protein: recombinant; tags: N-terminal GST; dsDNA, one strand shown
[1] = target: T1, FLI1 (Homo sapiens, UniProt Q01543 1-452)
T1 sequence: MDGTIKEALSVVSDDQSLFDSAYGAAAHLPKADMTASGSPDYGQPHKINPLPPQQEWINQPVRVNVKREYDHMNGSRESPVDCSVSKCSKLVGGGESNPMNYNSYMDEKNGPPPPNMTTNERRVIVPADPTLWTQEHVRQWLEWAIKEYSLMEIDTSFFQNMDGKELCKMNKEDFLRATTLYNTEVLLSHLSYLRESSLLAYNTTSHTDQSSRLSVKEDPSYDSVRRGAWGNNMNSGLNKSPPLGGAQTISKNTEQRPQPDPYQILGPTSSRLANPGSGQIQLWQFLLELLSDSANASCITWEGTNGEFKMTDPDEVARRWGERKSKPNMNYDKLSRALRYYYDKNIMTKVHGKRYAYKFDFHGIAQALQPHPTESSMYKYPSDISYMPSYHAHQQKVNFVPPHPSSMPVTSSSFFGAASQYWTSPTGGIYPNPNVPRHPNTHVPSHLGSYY
Summary of the method: (§1)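 Pools of DNA-barcoded human transcription factors, expressed in yeast as GST fusions on glutathione beads and combined with a tag-only sample, were incubated with 200 nmole of a 16-mer random double-stranded DNA library. Incubation took 30 min at room temperature in Tris/NaCl/DTT/glycerol buffer and was followed by washing, 0.1% formaldehyde crosslinking, proximity ligation (BsaI/T4 ligase, 1 h, 37 °C), PCR amplification and sequencing on an Illumina NextSeq500. Binding signal is the ratio of a hexamer's read frequency for a factor to its frequency for the tag-only sample.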

[2] = target: T2, ELK1 (Homo sapiens, UniProt P19419 1-428)
T2 sequence: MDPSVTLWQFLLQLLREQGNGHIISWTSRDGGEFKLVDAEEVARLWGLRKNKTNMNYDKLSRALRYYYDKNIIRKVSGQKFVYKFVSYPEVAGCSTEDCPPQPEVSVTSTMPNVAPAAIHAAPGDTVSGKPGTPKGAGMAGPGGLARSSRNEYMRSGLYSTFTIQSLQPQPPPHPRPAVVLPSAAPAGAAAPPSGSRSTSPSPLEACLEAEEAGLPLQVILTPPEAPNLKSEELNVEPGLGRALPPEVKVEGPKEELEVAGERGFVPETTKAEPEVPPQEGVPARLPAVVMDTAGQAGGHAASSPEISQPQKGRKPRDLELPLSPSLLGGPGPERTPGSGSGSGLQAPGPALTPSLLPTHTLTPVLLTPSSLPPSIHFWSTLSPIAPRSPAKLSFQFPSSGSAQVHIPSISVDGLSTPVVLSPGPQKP
Summary of the method: as §1

[3] = target: T3, GABPA (Homo sapiens, UniProt Q06546 1-454)
T3 sequence: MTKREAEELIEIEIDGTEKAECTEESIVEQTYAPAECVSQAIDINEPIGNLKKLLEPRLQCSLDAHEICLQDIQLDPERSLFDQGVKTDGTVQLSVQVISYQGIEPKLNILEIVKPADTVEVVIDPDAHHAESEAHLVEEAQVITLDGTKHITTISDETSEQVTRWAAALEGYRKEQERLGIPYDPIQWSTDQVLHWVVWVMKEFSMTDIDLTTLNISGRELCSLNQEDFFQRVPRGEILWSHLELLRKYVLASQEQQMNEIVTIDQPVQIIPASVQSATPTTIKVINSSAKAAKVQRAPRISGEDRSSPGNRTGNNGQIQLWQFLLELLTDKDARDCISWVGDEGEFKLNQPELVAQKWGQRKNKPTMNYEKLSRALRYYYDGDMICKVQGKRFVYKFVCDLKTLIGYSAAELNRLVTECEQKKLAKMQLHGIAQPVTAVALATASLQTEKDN
Summary of the method: as §1

[4] = target: T4, ERG (Homo sapiens, UniProt P11308 1-479)
T4 sequence: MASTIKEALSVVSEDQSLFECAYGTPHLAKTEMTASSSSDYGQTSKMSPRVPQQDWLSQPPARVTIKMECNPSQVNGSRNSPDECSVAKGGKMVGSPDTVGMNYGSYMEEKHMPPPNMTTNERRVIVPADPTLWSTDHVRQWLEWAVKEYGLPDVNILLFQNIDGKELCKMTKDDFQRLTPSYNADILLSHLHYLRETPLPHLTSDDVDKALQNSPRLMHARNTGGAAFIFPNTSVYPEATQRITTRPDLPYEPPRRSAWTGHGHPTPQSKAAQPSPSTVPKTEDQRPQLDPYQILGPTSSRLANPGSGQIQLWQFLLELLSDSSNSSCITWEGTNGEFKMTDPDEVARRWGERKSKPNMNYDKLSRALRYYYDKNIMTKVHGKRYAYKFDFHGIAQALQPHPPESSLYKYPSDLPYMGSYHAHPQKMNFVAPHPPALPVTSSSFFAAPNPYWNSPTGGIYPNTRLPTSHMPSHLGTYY
Summary of the method: as §1

[5] = target: ELF1 (Homo sapiens, UniProt P32519 1-619)
Sequence of ELF1 (P32519 whole entry): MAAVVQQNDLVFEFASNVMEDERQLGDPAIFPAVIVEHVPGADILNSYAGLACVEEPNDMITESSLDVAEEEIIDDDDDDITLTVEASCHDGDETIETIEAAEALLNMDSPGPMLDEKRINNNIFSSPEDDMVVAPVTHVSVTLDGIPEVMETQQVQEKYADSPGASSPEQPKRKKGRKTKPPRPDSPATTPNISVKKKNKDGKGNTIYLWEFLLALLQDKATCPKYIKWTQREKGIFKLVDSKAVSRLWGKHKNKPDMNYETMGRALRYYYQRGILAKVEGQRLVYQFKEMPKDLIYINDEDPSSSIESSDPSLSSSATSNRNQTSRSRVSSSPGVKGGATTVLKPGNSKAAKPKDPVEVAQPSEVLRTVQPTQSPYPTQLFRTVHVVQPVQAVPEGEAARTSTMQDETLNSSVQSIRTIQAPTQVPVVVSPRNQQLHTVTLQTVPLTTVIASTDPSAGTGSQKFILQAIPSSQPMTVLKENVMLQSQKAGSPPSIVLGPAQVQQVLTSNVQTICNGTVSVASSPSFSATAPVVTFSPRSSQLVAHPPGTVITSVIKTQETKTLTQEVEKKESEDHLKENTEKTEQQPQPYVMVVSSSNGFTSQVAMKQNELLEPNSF
Summary of the method: as §1

[6] = target: T5, EHF (Homo sapiens, UniProt Q9NZC4 1-300)
T5 sequence: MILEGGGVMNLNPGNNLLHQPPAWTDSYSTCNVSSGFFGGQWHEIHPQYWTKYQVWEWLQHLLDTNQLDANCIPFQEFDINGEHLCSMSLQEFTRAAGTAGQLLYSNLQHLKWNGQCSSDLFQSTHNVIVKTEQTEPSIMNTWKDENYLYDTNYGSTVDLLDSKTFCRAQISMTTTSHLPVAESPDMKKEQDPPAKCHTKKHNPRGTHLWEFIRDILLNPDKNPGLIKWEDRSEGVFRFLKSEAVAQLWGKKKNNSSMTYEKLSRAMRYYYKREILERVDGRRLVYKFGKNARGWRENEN
Summary of the method: as §1

[7] = target: SPI1 (Homo sapiens, UniProt P17947 1-270)
Summary of the method: as §1

[8] = target: SPIB (Homo sapiens, UniProt Q01892 1-262)
Sequence of SPIB (Q01892 whole entry): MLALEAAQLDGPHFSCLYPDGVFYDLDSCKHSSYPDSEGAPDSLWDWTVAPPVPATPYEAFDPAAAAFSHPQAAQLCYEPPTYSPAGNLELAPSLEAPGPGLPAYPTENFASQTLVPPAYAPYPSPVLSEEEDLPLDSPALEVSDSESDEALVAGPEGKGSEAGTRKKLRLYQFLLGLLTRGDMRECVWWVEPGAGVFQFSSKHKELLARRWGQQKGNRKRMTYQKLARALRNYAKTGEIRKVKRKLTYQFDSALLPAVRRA
Summary of the method: as §1

[9] = target: T6, ELK3 (Homo sapiens, UniProt P41970 1-407)
T6 sequence: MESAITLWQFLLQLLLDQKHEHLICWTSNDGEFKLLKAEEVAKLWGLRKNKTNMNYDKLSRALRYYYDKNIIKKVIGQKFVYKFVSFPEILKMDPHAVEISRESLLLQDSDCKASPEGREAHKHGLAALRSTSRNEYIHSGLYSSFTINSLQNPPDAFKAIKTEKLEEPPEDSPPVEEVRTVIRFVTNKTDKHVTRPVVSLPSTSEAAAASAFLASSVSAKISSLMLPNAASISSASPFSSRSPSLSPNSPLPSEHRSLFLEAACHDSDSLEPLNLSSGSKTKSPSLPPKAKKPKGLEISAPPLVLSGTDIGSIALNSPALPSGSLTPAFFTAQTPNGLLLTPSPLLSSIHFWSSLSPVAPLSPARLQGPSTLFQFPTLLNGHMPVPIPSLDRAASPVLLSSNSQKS
Summary of the method: as §1

ACTTCC
binding signal [1]: 7.89 fold enrichment (6-mer frequency, TF over GST control)
binding signal [2]: 8.92 fold enrichment (6-mer frequency, TF over GST control)
binding signal [3]: 7.33 fold enrichment (6-mer frequency, TF over GST control)
binding signal [4]: 10 fold enrichment (6-mer frequency, TF over GST control)
binding signal [5]: 7.99 fold enrichment (6-mer frequency, TF over GST control)
binding signal [6]: 8.81 fold enrichment (6-mer frequency, TF over GST control)
binding signal [7]: 12.7 fold enrichment (6-mer frequency, TF over GST control)
binding signal [8]: 8.52 fold enrichment (6-mer frequency, TF over GST control)
binding signal [9]: 9.72 fold enrichment (6-mer frequency, TF over GST control)
